Sampled rows, rich in hits. Any-hit rate of the full collection: about 2.9%.
ATXN2 expr inh: Primary qHTS for Inhibitors of ATXN expression; HEK-293 ATXN2-luciferase reporter, luminescence, 24 h; Potency, µM (top dose mostly 57 µM), for inactives: top-dose activity change, negative = inhibition, most hits filed as inhibitors; 360,000 compounds, 0.72% hits; AID 1745845, 2022; further: on the % scale 0 is the no-effect control and ±100 the full control effect; nearly all actives have a fitted effect of over 55% in size
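ATXN2-luciferase reporter cells (luciferase flanked by upstream and downstream ATXN2 gene portions) were treated 24 h at 37 °C with compounds at up to 57 uM. SteadyGlo luminescence gave expression; GF-AFC fluorescence gave viability.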
Nrf2 activator: qHTS of Nrf2 Activators; AREc32 ARE-luciferase reporter (MCF7-derived line), luminescence, 24 h; 410,000 compounds, 0.31% hits; Potency, µM (series often up to 46.1 µM), for inactives: at the highest dose activation, most hits filed as activators; further: % of control where 0% means no effect; nearly all actives have a fitted effect of over 65% in size
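AREc32 cells carrying an ARE-driven firefly luciferase, 1000 cells/well in OPTI-MEM with 5% FBS, dosed after overnight attachment and incubated 24 hr at 37 deg C. Steady-Glo luminescence read after 30 min at RT.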
Nrf2 inh: Nrf2 qHTS screen for inhibitors. A549 ARE-Fluc reporter, luciferase luminescence, 18-24 h. Potency, µM (highest dose often 46 µM), inactives show top-dose activity change, negative = inhibition, most hits filed as inhibitors. 360,000 compounds, 2.1% hits; further: on the % scale 0 is the no-effect control and ±100 the full control effect; nearly all actives have a fitted effect of over 60% in size
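Nrf2 function is reported as luminescence of an ARE-controlled luciferase in A549 cells. Compounds were tested at several concentrations, and a CellTiter-Fluor read on the same wells flagged cytotoxicity.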
A549 tox: Nrf2 qHTS screen for inhibitors: counterscreen for cytotoxicity. Potency, µM (series often up to 46 µM), inactives show top-dose activity change, negative = cytotoxicity, usual class: inhibitors. A549 ARE-Fluc cells, CellTiter-Fluor viability, 18-24 h. 390,000 compounds, 0.16% hits; further: on the % scale 0 is the no-effect control and ±100 the full control effect
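A549 ARE_Fluc cells in 5% FBS OPTI-MEM were exposed to compounds in concentration-response for 18-24 h at 37 deg C. Viability was read by CellTiter-Fluor fluorescence (Ex 405/Em 525) after 30 min, before the luciferase read.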
ATXN viability: Viability Counterscreen for Primary qHTS for Inhibitors of ATXN expression. S2 cells (HEK-293 line with an ATXN2-luciferase reporter) viability, CellTiter-Fluor protease fluorescence, 24 h. Potency, µM (doses to about 56.7 µM), hits mostly cytotoxic. 400,000 compounds, 0.49% hits; further: nearly all actives have a fitted effect of over 40% in size
Active calls of the source: *; i = inactive; ? = inconclusive; . = no result given; [ ] = dose if it differs, or a comment. The call rests on the fitted dose curve; in most records, active means well fitted curve in the direction sought with a large enough effect; inconclusive means small, poorly fitted or top-dose-only effect, or another doubt; inactive means no such curve, though single readings can be large; an effect the other way counts as inactive or inconclusive. Potency means the concentration at half of the fitted maximal effect.

SMILES | ATXN2 expr inh | Nrf2 activator | Nrf2 inh | A549 tox | ATXN viability
CC(C)[C@H](NC(=O)OCc1ccccc1)C(=O)NC(C=O)Cc1ccccc1 (stereo partly specified) | 0% | -1% | 3% | -5% | i
O=C1N/C(=N/N=C/c2ccccc2O)SC1Cc1ccc(F)cc1 (stereo unspecified) | 8.9µM* | 1% | -13% | -5% | ?
CCOC(=O)CN1C(c2ccc(O)cc2)Nc2ccc(Br)cc2C1c1ccccc1 (stereo unspecified) | ? | 0% | -15% | ? | 20µM*
CC(C)c1cc(-c2nc(-c3ccccc3)no2)n[nH]1 | . | 0% | -13% | -7% | .
O=C(NNC(=O)C12CC3CC(CC(C3)C1)C2)c1cccc([N+](=O)[O-])c1 | 6% | 10µM* | -9% | -5% | i
COC(=O)C1=C[C@@H](C(=O)OC)C2C3=C(C(=O)[C@]2(C)NC(=O)c2ccccc2)[C@H](C)n2c(=O)n(-c4ccccc4)c(=O)n2[C@@H]3C1 (stereo partly specified) | . | . | ? | -1% | .
Cc1c(C(=O)NCc2cccc(F)c2)sc2ncnc(NCC3CCCO3)c12 (stereo unspecified) | . | . | . | . | i
CC(C)C1C(=O)Nc2ccc(S(=O)(=O)NCc3ccc(Cl)cc3)cc21 (stereo unspecified) | -38% | -1% | 21µM* | 2% | i
CN(C)CCOc1ccc(C(=C(CCCl)c2ccccc2)c2ccccc2)cc1 | 3% | . | . | . | .
COc1ccc(-c2cc(C(=O)Nc3cc(C)n(Cc4ccc(Cl)cc4)n3)no2)cc1OC | -31% | 0% | 4.1µM* | -28% | ?
COc1cc(/C=N/O)ccc1OCc1ccc(C(=O)O)cc1 | 0.71µM* | -3% | ? | 4% | i
O=S(=O)(NCc1nnc2n1CCN(Cc1ccccc1Cl)CC2)c1ccccc1 | . | . | . | . | i
CNC(=O)c1ccc(-c2cnc3ncc(Cc4ccc5ncccc5c4)n3n2)cc1F | 20% | . | . | . | .
Cc1ccc2occ(CC(=O)Nc3ccc(S(=O)(=O)N4CCCC(C)C4)cc3)c2c1 (stereo unspecified) | ? | 0% | 21µM* | -25% | ?
COc1ccc(-c2cc(C(F)(F)F)nc(SCC(=O)Nc3ccc(C(C)=O)cc3)n2)cc1 | ? | -1% | 23µM* | -29% | .
COc1ccc(OC)c(S(=O)(=O)N2CCN(C(=O)c3cc(C4CC4)nn3-c3ccccc3)CC2)c1 | 2% | 0% | 26µM* | -9% | i
COc1ccc(-c2csc(NC(C)=O)n2)cc1OC | 22% | 3% | 11% | -3% | i
C=CCNc1nc(-c2c(C)nc3sccn23)cs1 | 5% | 5% | -16% | -8% | i
Cc1c(CC(=O)NCCCC(=O)O)c(=O)oc2cc3c(cc12)CCC(C)(C)O3 | 3.2µM* | -3% | 18µM* | 15% | i
Cc1ccc2nc(/C(C#N)=C\c3ccc(N4CCOCC4)o3)[nH]c2c1 | 60% | 6% | ? | ? | i
O=C1/C(=C/c2cccnc2)CC/C1=C\c1cccnc1 | ? | 1% | ? | -3% | ?
Cc1ccc(N(C)S(=O)(=O)c2ccc3c(c2)CCC(=O)N3)cc1C | . | . | ? | -6% | .
CC(C)Cn1c(N)c(C(=O)COC(=O)c2ccc3c(c2)OCCO3)c(=O)n(C)c1=O | -7% | 0% | 10µM* | -15% | i
Cc1ccc(-n2[nH]c(C)c(/C=N/Nc3ccc([N+](=O)[O-])cc3[N+](=O)[O-])c2=O)cc1C | -33% | 6% | ? | 16µM* | ?
CCN1CCCC1CNC(=O)c1cc2c(-c3ccc(Cl)cc3)nn(C)c2s1 (stereo unspecified) | 25µM* | -5% | ? | -16% | 14µM*
SMILES | ATXN2 expr inh | Nrf2 activator | Nrf2 inh | A549 tox | ATXN viability
COCC(=O)N/N=C/c1c(C)[nH]n(-c2ccccc2)c1=O | -15% | 2% | 15µM* | ? | i
COc1ccc(CNC(=O)[C@H](C)N2C(=O)N3CCc4c([nH]c5ccccc45)[C@@]3(C)C2=O)cc1OC | -4% | 1% | 16µM* | -2% | i
COc1ccc(-c2cc(=O)c3c(O)cc(O[C@@H]4O[C@H](CO[C@@H]5O[C@@H](C)[C@H](O)[C@@H](O)[C@@H]5O)[C@@H](O)[C@H](O)[C@@H]4O)cc3o2)cc1O | 5% | . | . | . | .
CC(C)C[C@@H](CO)N(Cc1ccccc1)S(=O)(=O)N(Cc1ccccc1)[C@H](CO)CC(C)C | ? | -2% | ? | ? | ?
Cc1ccc(C(C(=O)NC2CCCCC2)N(C)Cc2ccccc2)cc1 (stereo unspecified) | 12% | 0% | -4%[9.27 µM] | 2% | i
Cc1cc(NCCCn2ccnc2)n2nc(C)c(-c3ccc(Cl)cc3)c2n1 | ? | 7% | 7% | -13% | 16µM*
CC(C)(C)OC(=O)NCCCNc1ncnc2ccc(-c3ccc4c(c3)OCO4)cc12 | . | . | -4% | -5% | .
Cc1cccc2sc(N(CCN(C)C)C(=O)/C=C/c3cccs3)nc12 | -11% | 11µM* | -18% | ? | i
Cc1ccc2c(=O)c3cccc(CC(=O)O)c3oc2c1C | 24µM* | . | . | . | .
COc1cc(Br)c(C[N+]2(CCOCCC3CCC4CC3C4(C)C)CCOCC2)cc1OC (stereo unspecified) | . | . | . | . | i
Cc1nn2c(=O)cc(COC(=O)c3ccc(NC(=O)C4CCCCC4)cc3)nc2s1 | . | 1% | . | 9% | .
COc1ccc(CCNC(=O)c2cccc(S(=O)(=O)N3CCCC3)c2)cc1OC | -8% | 1% | -13% | -4% | i
NC(Cc1ccc(C(F)(F)F)cc1)c1csc(Nc2ccccn2)n1 (stereo unspecified) | -26% | 4% | . | . | ?
COc1ccc(Cl)cc1-c1nc(-c2ccncc2)no1 | 38% | 6.3µM* | ? | 0% | i
COc1cc(OC)c2c(-c3ccccc3)cc(=O)oc2c1C(CCN1CCCC(C)C1)c1ccc(N(C)C)cc1 (stereo unspecified) | ? | -1% | 4% | ? | 20µM*
Cc1ccc(C)c(Nc2nnc(-c3ccc(C)c(S(=O)(=O)NCC4CCCO4)c3)c3ccccc23)c1 (stereo unspecified) | ? | 5% | 23µM* | -12% | ?
NC(=O)c1c(NC(=O)CN2CCN(S(=O)(=O)c3ccccc3)CC2)sc2c1CCC2 | -18% | -1% | 18µM* | ? | i
Cc1cc(NC(=O)c2ccc(Cl)c(Cl)c2)ccc1-c1cc2ccccc2oc1=O | 2% | 0% | -18% | -1% | i
CCNC(=S)N(CCc1cccc(C)c1)Cc1cc2cc(OC)c(OC)cc2[nH]c1=O | -9% | 0% | 23µM* | -12% | i
COc1cc(OC)cc(-c2c(-c3cccs3)c3cc(-c4cnc(N)nc4)ccc3n2C)c1 | -37% | -1% | 21µM* | -7% | ?
COc1ccc(/C=C2\SC(=O)NC2=S)cc1OC | -11% | ? | ? | 12µM* | ?
CC(=O)N1c2ccc(S(=O)(=O)NCCC(=O)NCCc3ccc(C)cc3)cc2CC1C (stereo unspecified) | -28% | 0% | 16µM* | -8% | i
Cc1nn(-c2nc3ccccc3[nH]2)c(=O)c2ccccc12 | 0.4µM* | -2%[9.22 µM] | 1.3µM* | -4% | i
Cc1[nH]n(-c2ccc(Cl)cc2)c(=O)c1C(=O)c1ccccc1 | ? | 3% | 21µM* | ? | ?
COC(=O)c1sccc1NC(=O)c1ccccc1Br | . | ? | -11% | -5% | i
CC(NC(=O)c1cc(F)ccc1F)c1nnc2n1CCN(Cc1ccccc1O)CC2 (stereo unspecified) | . | . | . | . | i

High-throughput results as filed in PubChem BioAssay.
